rTrxR1 inhibitor – rat TrxR1 inhibition | recombinant rTrxR1, NADPH fluorescence consumption, selenite substrate | Potency, µM (doses to about 114 µM), usual class: inhibitors | actives 1% (n = 390,000) | AID 588453; also: nearly all actives have a fitted effect of over 65% in size
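Rat TrxR1 (90 nM in the dispensed reagent) was pre-reduced with 400 uM NADPH for 5 min at room temperature, then incubated with compound for 15 min. After 400 uM selenite was added, NADPH fluorescence (Ex 340/Em 450 nm) was followed for 8 min.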
VDR inh – vitamin D3 receptor (human) inhibition; P11473; VDR-SRC2-3 peptide fluorescence polarization, 2 h; Potency, µM, hits mostly inhibitors; actives 0.93% (n = 400,000); AID 504847
Target sequence (P11473 whole entry, looked up): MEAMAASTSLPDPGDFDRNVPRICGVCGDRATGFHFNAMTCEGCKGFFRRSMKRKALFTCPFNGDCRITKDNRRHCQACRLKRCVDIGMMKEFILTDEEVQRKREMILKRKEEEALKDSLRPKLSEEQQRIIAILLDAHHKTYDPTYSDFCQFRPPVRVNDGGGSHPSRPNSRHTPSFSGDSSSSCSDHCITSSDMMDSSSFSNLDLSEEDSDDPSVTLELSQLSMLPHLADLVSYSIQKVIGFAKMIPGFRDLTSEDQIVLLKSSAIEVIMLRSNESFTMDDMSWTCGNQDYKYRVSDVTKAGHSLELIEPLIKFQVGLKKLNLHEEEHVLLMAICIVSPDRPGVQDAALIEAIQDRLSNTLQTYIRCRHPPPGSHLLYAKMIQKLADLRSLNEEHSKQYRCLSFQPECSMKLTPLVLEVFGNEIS
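After 23 nl compound addition and a short centrifugation, plates sat for 2 hours at ambient temperature; polarization of fluorescence then indicated loss of VDR binding to peptide SRC2-3.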
KAT2A inh – inhibitors of human GCN5L2 histone acetyltransferase. Q92830. GCN5L2 HAT assay, ThioGlo1 CoA-SH fluorescence. Potency, µM (top dose mostly 58.9 µM), hits mostly inhibitors. actives 0.21% (n = 390,000)
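Free CoA generated was detected with ThioGlo1 (50uM) fluorescence at Ex340nm/Em540nm, read immediately and after 20 min at room temperature. Enzyme, 20 nM in HEPES pH 7.5 buffer, saw compounds 15 min before adding 75uM H3(1-25) peptide and 70uM acetyl-CoA.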
TrxR1 substrate – is turned over as a substrate by rat TrxR1; O89049; purified TrxR1 substrate turnover, NADPH consumption readout; Potency, µM (series often up to 114 µM); actives 0.01% (n = 390,000); also: nearly all actives have a fitted effect of over 50% in size
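Rat TrxR1, dispensed at 90 nM, was prereduced with 400 uM NADPH (final) for 5 min at ~22 deg C, then incubated with compound 15 min before 400 uM selenite. A first-read NADPH fluorescence drop versus no-compound background flagged substrates.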
A number is an active result; [ ] = dose if it differs, or a comment. An excerpt weighted towards active compounds, which were near 1.8% of everything screened. Calls follow the shape of the dose curve; as a rule, active = well fitted curve in the direction sought with a large enough effect; inconclusive = small, poorly fitted or top-dose-only effect, or another doubt; inactive = no such curve, though single readings can be large; an effect the other way counts as inactive or inconclusive.

Results for COc1ccc(N2CCN(C(CNS(=O)(=O)c3ccc(OC)c(C)c3)c3ccco3)CC2)cc1 (configuration not stated) ?
rTrxR1 inhibitor: inactive; VDR inh: inactive; KAT2A inh: inactive; TrxR1 substrate: inactive

What do the screens show for `COC(=O)C1C(=O)C(C(=O)/C=C/c2ccco2)C(=O)CC1(C)C` (configuration not stated)?
VDR inh: 45µM

How did COC(=O)c1cn[nH]c1NC(=S)Nc1ccccc1C do in these assays?
rTrxR1 inhibitor: 0.79µM; VDR inh: inactive; KAT2A inh: inactive; TrxR1 substrate: inactive

What do the screens show for `C#CCOCCOCCOCCNc1nc(N2CCN(C(=O)CCCCCCCCCCNC(=O)Cn3cc(CCCCCN)nn3)CC2)nc(N2CCN(C(=O)CCCCCCCCCCNC(=O)Cn3cc(CCCCCN)nn3)CC2)n1`?
rTrxR1 inhibitor: 11µM; VDR inh: inactive; KAT2A inh: inactive; TrxR1 substrate: inactive

Results for Fc1ccc(Nc2nc(-c3ccoc3)nc3ccccc23)cc1 ?
VDR inh: 16µM; KAT2A inh: inactive

What do the screens show for `CN(N=O)c1ccc(/C=C/c2ccnc3ccccc23)cc1`?
rTrxR1 inhibitor: inactive; TrxR1 substrate: inactive

How did Clc1ccccc1-c1cc(NCc2ccccc2)ncn1 do in these assays?
VDR inh: 45µM; KAT2A inh: inconclusive

What do the screens show for `O=C1CC(c2ccccc2)CC(=O)C1CS(=O)(=O)c1ccccc1` (configuration not stated)?
rTrxR1 inhibitor: inconclusive; VDR inh: 31.6µM; KAT2A inh: inactive; TrxR1 substrate: inactive

What do the screens show for `O=c1[nH]c2ccc(Cl)cc2c(-c2ccccc2)c1SC(=S)N1CCCCC1`?
rTrxR1 inhibitor: inconclusive; VDR inh: inconclusive; KAT2A inh: inactive; TrxR1 substrate: inactive

Results for Nc1nc(-c2ccccc2)c(CCCOc2ccc(NC(=O)CBr)cc2)c(=O)[nH]1 ?
rTrxR1 inhibitor: 45µM; VDR inh: inactive; TrxR1 substrate: inactive

How did Cc1c(N(C)S(=O)(=O)c2cccc(C(=O)NC(C)C)c2)c(=O)n(-c2ccccc2)n1C do in these assays?
rTrxR1 inhibitor: inactive; VDR inh: 79µM; KAT2A inh: inactive; TrxR1 substrate: inactive

How did COc1cccc(-c2nc(N(C)C)c3ccccc3n2)c1 do in these assays?
VDR inh: 56µM; KAT2A inh: inconclusive

How did COc1ccc(-c2cc(=Nc3ccc(C(=O)O)cc3)c3cc(C)ccc3o2)cc1 do in these assays?
rTrxR1 inhibitor: inactive; VDR inh: inactive; KAT2A inh: inactive; TrxR1 substrate: inactive

How did COc1ccc(C2NC(=O)C(C#N)=C(S)N2c2ccccc2)cc1OC (configuration not stated) do in these assays?
rTrxR1 inhibitor: inactive; VDR inh: 45µM; KAT2A inh: inactive; TrxR1 substrate: inactive

What do the screens show for `CN(C)C(=O)COc1ccccc1C(=O)OCC(=O)N(CCC#N)c1ccccc1`?
rTrxR1 inhibitor: inactive; TrxR1 substrate: inactive

What do the screens show for `CC(C)Cc1ccc(S(=O)(=O)NCc2nc3cccnc3n2Cc2ccccc2)cc1`?
rTrxR1 inhibitor: inactive; VDR inh: inactive; KAT2A inh: inactive; TrxR1 substrate: inactive

How did CCN(CC)c1ccc(NC(=O)c2ccc(=O)[nH]c2)cc1S(=O)(=O)Nc1ccccc1OC do in these assays?
rTrxR1 inhibitor: inactive; VDR inh: 31.6µM; KAT2A inh: inconclusive; TrxR1 substrate: inactive

How did O=C(Nc1ccc(F)cc1)N1CCN(C/C=C/c2ccccc2)CC1 do in these assays?
rTrxR1 inhibitor: inactive; VDR inh: inactive; KAT2A inh: inactive; TrxR1 substrate: inactive

How did O=C(O[C@@H]1Cc2c(O)cc(O)cc2OC1c1ccc(O)c(O)c1)c1cc(O)c(O)c(O)c1 (some centres not stated) do in these assays?
VDR inh: inconclusive; KAT2A inh: inactive

Results for CC[C@H](NC(=O)[C@H](CCC(=O)O)NC(=O)[C@H](CCC(=O)O)NC(=O)[C@H](CC(=O)O[S+](=O)([O-])c1cccc2c(NCCN)cccc12)NC(=O)[C@H](CCC(=O)O)NC(=O)[C@H](CC(=O)O)NC(C)=O)C(=O)ON[C@@H](C)C(=O)N[C@@H](CO)C(=O)N[C@@H](CCCCNC(=O)c1ccc(N=Nc2ccc(N(C)C)cc2)cc1)C(N)=O ?
VDR inh: inactive; KAT2A inh: inactive

What do the screens show for `COc1cc(O)c(NC(C)=O)c2nonc12`?
rTrxR1 inhibitor: inactive; VDR inh: inactive; KAT2A inh: inactive; TrxR1 substrate: inactive

What do the screens show for `Cc1ccc(NC(=O)Cc2c(C(=O)O)c(C)cn2C)cc1Cl`?
rTrxR1 inhibitor: inactive; VDR inh: inactive; KAT2A inh: inactive; TrxR1 substrate: inactive

How did COC(CN(C(=O)CCl)C(C(=O)NC1CCCCC1)c1ccccc1C)OC (configuration not stated) do in these assays?
rTrxR1 inhibitor: 40µM; VDR inh: inactive; KAT2A inh: inactive; TrxR1 substrate: inactive
